Results taken from the supplement of paper PMC10981050.
Values joined by “and” are separate entries in the source; they are usually repeats but may differ in a detail not shown here. Equal entries are not always repeated. Structures can show the parent of a compound that is named as a salt.

What was measured:
Assay in all cases: cell viability relative to vehicle control; higher = less cytotoxic
Details in all cases: 10 µM
K562 = system: K562
In short: (§1)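 Mutant clones made by CRISPR editing and their isogenic wild-type counterparts, from four leukaemia lines, were exposed to a single 10 µM dose of each library compound for 48 h. The supernatant was then removed and CellTiter-Glo luminescence was read. Viability was reported as percent of the on-plate vehicle control.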

MARIMO = system: MARIMO
In short: as §1

MOLM14 = system: MOLM14
In short: as §1

OCI-AML2 = system: OCI-AML2
In short: as §1

Compound	cell viability (K562; SRSF2 genotype: SRSF2 P95H/wt)	cell viability (K562; SRSF2 genotype: SRSF2 wt/wt) [%]	cell viability (MARIMO; SRSF2 genotype: SRSF2 P95H/wt) [%]	cell viability (MARIMO; SRSF2 genotype: SRSF2 wt/wt) [%]	cell viability (MOLM14; SRSF2 genotype: SRSF2 P95H/wt) [%]	cell viability (MOLM14; SRSF2 genotype: SRSF2 wt/wt) [%]	cell viability (OCI-AML2; SRSF2 genotype: P95H/wt) [%]	cell viability (OCI-AML2; SRSF2 genotype: wt/wt) [%]
C/C=C(/C)C(=O)O[C@H]1Cc2cc3ccc(=O)oc3cc2OC1(C)C [Decursinol angelate]	83.2% and 91.7%	81.8	75	82.4	83.1	89.4	71.1	77.8
CS(=O)(=O)CCNCc1ccc(-c2ccc3ncnc(Nc4ccc(OCc5cccc(F)c5)c(Cl)c4)c3c2)o1	54.6% and 37%	56.7	88.7	90.3	86.2	60.6	65	59.5
CN1CC(=O)N2[C@H](c3ccc4c(c3)OCO4)c3[nH]c4ccccc4c3C[C@@H]2C1=O [Tadalafil (Cialis)]	101% and 99.7%	106	98.5	105	97.3	99.8	103	108
Cc1cc(Nc2nc(N[C@@H](C)c3ccc(F)cc3)c(C#N)cc2F)n[nH]1	53.7% and 73%	75.5	30.6	33.4	1.75	3.5	6.13	15.8
CCCN[C@H]1CCc2nc(N)sc2C1 [Pramipexole dihydrochloride monohydrate]	102% and 83.9%	83	78.1	85.2	66.5	74.9	88.2	78.2
CN(C)CCc1c[nH]c2ccc(C[C@H]3COC(=O)N3)cc12 [Zolmitriptan (Zomig)]	96.7% and 103%	104	107	102	99.4	104	108	101
